Pf growth 48h = P. falciparum growth inhibition at 48 hours (one generation); AID 504832; P. falciparum luciferase growth in erythrocytes, 48 h; Potency, µM (doses to about 28.7 µM), without a hit: top-dose activity change, negative = inhibition, hits mostly inhibitors; 310,000 compounds, 5.9% hits; note: potency is the fitted concentration of half-maximal effect; % is set by controls: 0 for no effect and ±100 for the full control effect
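In quantitative HTS format, infected erythrocytes bearing luciferase-reporter parasites were treated for a single generation at 37 C. Luminescence after adding detection reagent served as the growth measure.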
LASV entry inh = inhibitors of Lassa virus binding or cell entry. Lassa virus pseudotype entry inhibition, cell reporter. Potency, µM (titrated, usually from 37.9 µM), for the others: at the top dose activity change, negative = inhibition, actives largely listed as inhibitors. 300,000 compounds, 1.2% hits. AID 540256; calls by dose curve; tested in HEK293 cells; note: potency is the fitted concentration of half-maximal effect; % is set by controls: 0 for no effect and ±100 for the full control effect; nearly all actives have a fitted effect of over 50% in size
Shiga inhibitor = Shiga toxin inhibition | Vero cells, Shiga toxin protein synthesis inhibition reporter | inhibition, % at 38.7 µM | 290,000 compounds, 9.2% hits; in the data active = inhibition mostly above about 28%, no sharp cut-off; inactive = mostly below about 43%; note: 0% is about no effect
Marburg entry inh = blocks Marburg virus binding to or entry into cells; Marburg virus pseudotyped entry inhibition, cell reporter; Potency, µM (doses to about 37.8 µM), without a hit: top-dose activity change, negative = inhibition, usual class: inhibitors; 300,000 compounds, 1.8% hits; AID 540276; calls by dose curve; tested in HEK293 cells; note: potency is the fitted concentration of half-maximal effect; % is set by controls: 0 for no effect and ±100 for the full control effect
CHX counter = counter-screen hit for Shiga toxin inhibitors, cycloheximide | max response, % | cell reporter, cycloheximide protein synthesis inhibition counterscreen | 300,000 compounds, 12% hits | AID 2314; in the data active = max response mostly above about 13%, no sharp cut-off; inactive = mostly below about 14%; note: read at 38.3 µM for the half of the compounds with a filed dose; 0% is about no effect
Pf growth 96h = inhibits malaria parasite growth, 96 h | 320,000 compounds, 6.9% hits | AID 504834 | Potency, µM (top dose mostly 28.7 µM), for the others: at the highest dose activity change, negative = inhibition, usual class: inhibitors | P. falciparum luciferase reporter growth, 96 h; note: potency is the fitted concentration of half-maximal effect; % is set by controls: 0 for no effect and ±100 for the full control effect
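Compounds incubated with erythrocytes infected by luciferase-expressing P. falciparum (2% hematocrit, 0.05% parasitemia final) for 96 hours, 37 C in 5% CO2. Growth inhibition scored as decreased luciferase luminescence.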
* = called active by the depositor; u = inconclusive; x = no result given; [ ] = another dose, or the depositor's remark. The list is not random: actives were taken first. Their share in the collection is about 19%. Unless noted, calls come from the whole dose curve; as a rule, active = well fitted inhibition curve with a large enough effect; inconclusive = small, poorly fitted or top-dose-only effect, or another doubt; inactive = no such curve, though single readings can be large or run the other way.

SMILES	Pf growth 48h	LASV entry inh	Shiga inhibitor	Marburg entry inh	CHX counter	Pf growth 96h
O=C(Nc1nccs1)c1cc(-c2ccccn2)nc2c(Cl)cccc12	17.3%	-7.3%	12.0	-35.3%	-1.6	u
O=C(CSc1nc2ccccc2c(=O)n1-c1ccccc1)NCC1CCCO1 (stereo not drawn)	u	9.9%[46.1 µM]	-5.7	-1.4%[46.1 µM]	-5.4	49.1%
CC(C)C(Nc1ncnc2c1oc1ccccc12)C(=O)O (stereo not drawn)	22.9%	u	23.8	-0.3%[46.1 µM]	-2.4	4.65µM*
COc1cc([N+](=O)[O-])cc(/C=N/NC(=O)c2ccc(NC(=O)c3ccc(C)cc3)cc2)c1O	9.0%	u	-5.2	1.12µM*	-3.0	13.4%
CCOC(=O)N1CCOCCOCCN(C(=O)OCC)CCOCC1	20.7%	10.4%	19.1	6.1%[46.1 µM]	-2.6	0.0%
COc1ccc(OC(=O)c2cc(-c3ccc4c(c3)OCCO4)on2)cc1	x	19.4%[46.1 µM]	x	-8.8%[46.1 µM]	x	x
COc1ccc(/C=C\c2nc(O)c([N+](=O)[O-])c(=O)[nH]2)cc1O	-11.7%[0.00184 µM]	2.3%	-2.8	19.3%	-1.2	32.6%
O=C1NC(=O)N(c2ccc3c(c2)OCO3)C(=O)/C1=C/c1cccs1	16.6%	u	48.7*	u	1.1	18.5%
Cc1ccc(N=C2NC(=O)/C(=C/c3cccnc3)S2)c(C)c1	u	u	-8.2	-12.5%	7.0	u
O=C(NCCO)c1ccc2[nH]c3ccccc3c2c1	40.8%	-4.8%	16.8	-0.7%	14.8	47.7%
CC(=O)Nc1ccc(S(=O)(=O)NCCC(=O)OCc2nc(N)nc(Nc3ccccc3C)n2)cc1	u	-0.6%	x	1.7%	x	-50.7%
CC(=NNC(=O)c1cc(C)oc1C)c1ccc(Br)s1	x	15.3%	x	15.8%	x	x
COc1ccc(CCNC(=O)c2cccc(S(=O)(=O)N3CCc4ccccc4C3)c2)cc1	9.28µM*	x	x	x	x	u
COc1ccc(-c2cn3c(C)c(C(=O)Nc4ccncc4)sc3n2)cc1	x	x	44.8	x	29.8	u
Cc1csc(NC(=O)CSc2nc(C)cs2)n1	15.6%	24.2%	25.1	12.1%[46.1 µM]	17.0*	x
COc1cc2c(cc1OC)C(C)N(C(=O)Nc1ccc(F)cc1)CC2 (stereo not drawn)	-21.0%	x	-24.2	x	0.2	-22.8%
CCOC(=O)N1CCC(N2C(=O)c3ccccc3C2Nc2ccc(C)cc2)CC1 (stereo not drawn)	x	x	-7.3	x	-2.4	9.28µM*
COc1ccccc1CN(C)CC(=O)Nc1ccc(Cl)cc1C(F)(F)F	1.9%	u	13.0	4.8%	14.8*	u
Cc1ccc(N=Cc2sc(O)c3ccccc23)cc1	-86.8%	u	80.5*	u	32.8*	-62.7%
COc1ccccc1CN(Cc1nc2ccccc2c(=O)[nH]1)C(=O)Nc1ccc(C)cc1	u	-10.4%	40.1	-18.7%	19.3*	x
CCCCS(=O)(=O)Nc1ccc(Cc2ccncc2)cc1	-1.1%	-10.8%	3.3	-2.2%	0.4	-0.5%
Cc1cc(C)n(-c2nc(SCCN(C)C)c3c4c(sc3n2)CCCC4)n1	u	u	25.0	u	-1.9	11.7µM*
CC1=C(C(=O)Nc2ccccc2)C(c2cccnc2)n2nc(-c3cccnc3)nc2N1 (stereo not drawn)	-14.3%	u	-8.7	16.3%	-2.8	22.6%
COc1ccc(CN2C(=O)Cc3c2nc(N)c2c(N)nc(N4CCOCC4)c(C#N)c32)cc1	u	x	-8.5	x	-3.5	u
CCN(CC)Cc1c(C(=O)N/N=C/c2cccc(OCc3cccc(Cl)c3)c2)nnn1-c1nonc1N	-8.5%	x	19.0	x	11.6	5.6%
SMILES	Pf growth 48h	LASV entry inh	Shiga inhibitor	Marburg entry inh	CHX counter	Pf growth 96h
Cc1nn(-c2ccccc2)c(C)c1-c1nnc(-c2c(C)nn(-c3ccccc3)c2C)o1	11.7µM*	u	-3.9	u	1.4	u
CCOc1ccc2c(c1)[C@@H]1C=CC[C@@H]1[C@H](c1ccccc1Cl)N2	x	9.3%[46.1 µM]	x	1.5%[46.1 µM]	x	x
CCC1(C(=O)OC)NC(c2cccc(F)c2)C2C(=O)N(C)C(=O)C21 (stereo not drawn)	x	-1.9%	x	19.9%	x	x
COc1ccc(S(=O)(=O)N2CCC(C(=O)NCC3CCCO3)CC2)cc1 (stereo not drawn)	16.3%	3.3%	51.2*	0.6%	7.7	x
C=CCn1cccc(C(=O)Nc2ccc(OC)cc2)c1=O	173.2%	-8.5%	62.1*	6.2%[46.1 µM]	48.0*	u
O=C(Cc1ccccc1[N+](=O)[O-])OCc1cccc([N+](=O)[O-])c1	-2.2%	x	91.7*	x	31.5*	8.6%
CN(CC(=O)Nc1ccccc1Cl)C(=O)c1cc2c(s1)CCCCC2	x	u	x	-7.0%	x	x
CCOc1ccc(NC(=O)Cc2cccc3ccccc23)c([N+](=O)[O-])c1	-8.9%	3.7%	-0.9	2.3%[46.1 µM]	8.9	28.7%
O=C(COC(=O)c1cccc(S(=O)(=O)N2CCOCC2)c1)Nc1nc(-c2ccccc2Cl)cs1	68.5%	15.4%	93.1*	2.2%[46.1 µM]	28.2*	108.3%
CCN=c1scc(-c2ccco2)n1/N=C/c1ccc(OC)c(O)c1	16.7%	u	138.9*	10.3%	53.9*	119.0%
S=C(Nc1ccccc1)N1CCN(C(=S)Nc2ccccc2)CC1	0.0%	x	-8.5	x	-2.1	5.22µM*
CCn1c(/C(C#N)=C/c2ccccc2Cl)nc2ccccc21	x	-11.9%[46.1 µM]	x	x	x	x
Cc1ccc2nc(-c3ccccc3)cc(C(=O)Nc3cccnc3)c2c1	2.08µM*	-8.6%	x	-10.1%	x	1.65µM*
COc1ncccc1C(=O)N1CCCC(N2CCN(c3cccc(Cl)c3)CC2)C1 (stereo not drawn)	-28.8%	x	-4.4	x	9.0	u
S=C(Nc1ccc2nsnc2c1)N1CCCCC1	39.0%	15.7%	42.0*	3.6%	11.3*	11.7%
Cc1ccc(-n2ccnc2SCC(=O)N(CC(C)C)C2CCS(=O)(=O)C2)c(C)c1 (stereo not drawn)	u	-9.1%	-17.4	-12.3%	-0.1	4.15µM*
O=C1C2C3C=CC(C4CC34)C2C(=O)N1Cc1ccccc1 (stereo not drawn)	-14.6%	0.9%	-4.7	12.5%[46.1 µM]	7.4	188.1%
CCCOc1ccc(OC(=O)c2ccc(-c3ccc(CCC)cn3)cc2)cc1	x	-0.5%[46.1 µM]	x	x	x	x
O=C(Nc1ccccc1)Nc1ccc(C(=O)N2CCCC2)cc1	266.2%	u	44.5*	u	19.0*	16.1%
Cc1ccc(NC(=O)CN2C(=O)CCc3cc(S(=O)(=O)N4CCCCC4)ccc32)cc1C	x	-2.2%[46.1 µM]	x	x	x	x
O=C(C1CCCN(Cc2nc(-c3ccc(Cl)cc3)no2)C1)N1CCOCC1 (stereo not drawn)	11.8%	-13.3%[46.1 µM]	34.4	-19.4%[46.1 µM]	12.2	u
Cc1ccn2cc(CNS(=O)(=O)c3cccs3)nc2c1	79.4%	14.5%[46.1 µM]	46.0*	11.6%[46.1 µM]	22.7*	36.6%
Cc1ccc2nc(-c3cccc(Br)c3)cc(C(=O)NC3CC3)c2c1	4.65µM*	-18.1%	-13.0	26.9%	0.9	u
COc1cc(OC)cc(-c2cc3nc(C)c(CCC(=O)NCc4ccc(Cl)cc4)c(C)n3n2)c1	x	u	x	4.47µM*	x	x
